Reference: PubChem BioAssay (EPA / NIEHS)
Active and inactive are the calls of the source. How the source made its calls: active means hit-call score of the fitted dose curve at least 0.9, where 1 is the maximum; inactive means score below 0.9.

read-out: Transforming growth factor beta 1 (TGFb1), TGFB1 (gene 7040); experiment: BSK_BE3C_TGFb1: BioMAP Diversity Plus: BE3C Assay for Transforming growth factor beta 1 (TGFb1) Biomarker Activity (AID 2283036); conditions: primary human bronchial epithelial cells; actives raise or lower the signal
Protocol: BSK_BE3C is a cell-based, multiplexed-readout assay that uses bronchial epithelial cell, a human lung primary cell, with measurements taken at 24 hours after chemical dosing in a 96-well plate.BSK_BE3C_TGFb1 is an assay component measured in the BSK_BE3C assay. It measures TGF-b1 antibody related to regulation of gene expression using ELISA technology.Data from the assay component BSK_BE3C_TGFb1 was analyzed into 1 assay endpoint. This assay endpoint, BSK_BE3C_TGFb1, was analyzed with bidirectional fitting relative to DMSO as the negative control and baseline of activity. Using a type of binding reporter, gain or loss-of-signal activity can be used to understand changes in the signaling as they relate to the gene TGFB1. Furthermore, this assay endpoint can be referred to as a primary readout, because this assay has produced multiple assay endpoints where this one serves a signaling function. To generalize the intended target to other relatable targets, this assay endpoint is annotated to the growth factor intended target family, where the subfamily is transforming growth factor beta.
The levels of cell surface (or secreted, indicated by the prefix "s") biomarker endpoints were measured by ELISA. Overt cytotoxicity to cells in confluent adherent cultures (all systems other than the BT system) was assessed by measuring total protein levels using sulforhodamine B (SRB) staining in parallel cultures at the time of biomarker measurements, indicated as SRB endpoints. For proliferation assays for adherent cell types, individual cell types are cultured at sub-confluence and relative cell numbers quantified by SRB staining at time points optimized for each system (48 h: 3C and CASM3C systems; 72 h: BT and HDF3CGF systems; 96 h: SAg system). SRB was performed by staining cells with 0.1% SRB after fixation with 10% TCA and reading wells at 560 nm.Viability and proliferation of PBMC (T cells) was quantified by Alamar Blue reduction for the SAg and BT systems. For PBMC viability (referred to as PBMC Cytotoxicity within the assay endpoint names), cells were plated (75,000/well in a 96-well plate) and then chemical samples added for 1 h before addition of activators, SEB and TSST-1 (20 ng/mL final concentration each). Cells were incubated for 90 h. Then, Alamar Blue (20 uL/well) (Invitrogen, Cat DAL1100) was added for 6 h, and the plates were read with a fluorescence microplate reader at 546/580 nm (excitation/emission). For PBMC proliferation, cells were plated and activated as above but incubated for only 16 h prior to addition of Alamar Blue. Plates were read after 6 h.

| Compound | outcome | AC50 |
| --- | --- | --- |
| OCCC(F)(F)C(F)(F)C(F)(F)C(F)(F)C(F)(F)C(F)(F)F | inactive | – |
| CC[C@H](C)[C@@H](C(=O)O)n1sc2ccccc2c1=O | inactive | – |
| CC(=O)CC(C)(C)O | inactive | – |
| CCCCCCCCCCCCCC[N+](C)(C)C | – | 1.52 µM (active) |
| CCC(=C(c1ccc(O)cc1)c1ccc(OCCN(C)C)cc1)c1ccccc1 | – | 9.79 µM (active) |
| C[C@@H]1C[C@H]2[C@@H]3CCC4=CC(=O)C=C[C@]4(C)[C@@]3(F)[C@@H](O)C[C@]2(C)[C@@]1(O)C(=O)COP(=O)(O)O | inactive | – |
| O=C(OCCOCCOC(=O)c1ccccc1)c1ccccc1 | inactive | – |
| CC(O)CO (stereo not given) | inactive | – |
| CN1CCC[C@H]1c1cccnc1 | inactive | – |
| Nc1cccc2c(N)cccc12 | inactive | – |
| CCCCOCCO | inactive | – |
| CCCCCCCCC(=O)O | inactive | – |
| O=c1c(-c2ccc(O)cc2)coc2cc(O)ccc12 | inactive | – |
| CCc1nn(C2CCCCC2)c2cc(C3(C#N)CCC(C(=O)O)CC3)ccc12 (stereo not given) | inactive | – |
| COC(=O)CCCCC(=O)OC | inactive | – |
| CN1CCN(c2ccccc2/C=C2\SCCN(c3ccc(Cl)c(Cl)c3)C2=O)CC1 | – | 29.3 µM (active) |
| OC1CCC(C2CCCCC2)CC1 (stereo not given) | inactive | – |
| CCc1ccc(CCOc2ccc(CC3SC(=O)NC3=O)cc2)nc1 (stereo not given) | inactive | – |
| Cc1cc(CCN2CCN(c3nsc4ccccc34)CC2)cc2c1NC(=O)CC2(C)C | – | 27.2 µM (active) |
| Cc1oc(-c2ccccc2)nc1CCOc1ccc(C[C@H](Nc2ccccc2C(=O)c2ccccc2)C(=O)O)cc1 | – | 5.06 µM (active) |

| Compound | outcome | AC50 |
| --- | --- | --- |
| ClC1=C(Cl)C(Cl)(Cl)C(Cl)=C1Cl | – | 5.53 µM (active) |
| CC[C@H](c1ccc(O)cc1)[C@@H](CC)c1ccc(O)cc1 | – | 27.9 µM (active) |
| CCCCCCCCCCCCN1CCCC1=O | – | 20 µM (active) |
| CC(C)(C)c1cccc(C(C)(C)C)c1O | inactive | – |
| CCCCC(CC)COC(=O)CCCCC(=O)OCC(CC)CCCC (stereo not given) | inactive | – |
| Oc1cccc(O)c1 | inactive | – |
| CCCCCCCCOC(=O)CCCCCCCCC(=O)OCCCCCCCC | inactive | – |
| COCC(C)OCC(C)O (stereo not given) | inactive | – |
| O=C(O)c1ccccc1C(c1ccc(O)cc1)c1ccc(O)cc1 | inactive | – |
| O=C(O)Cc1cc(I)c(Oc2cc(I)c(O)c(I)c2)c(I)c1 | – | 8.3 µM (active) |
| NC(=O)N(O)[C@@H]1C=C[C@H](Oc2cccc(Oc3ccc(F)cc3)c2)C1 | inactive | – |
| CCC(C)(C)C1CCC(O)CC1 (stereo not given) | inactive | – |
| c1ccc2cc3c(ccc4ccccc43)cc2c1 | inactive | – |
| Cc1cc(C)c(O)c(C)c1 | inactive | – |
| CCCOC(=O)c1ccc(O)cc1 | inactive | – |
| CCCCC(CC)COC(=O)CCCCC(=O)OCc1ccccc1 (stereo not given) | inactive | – |
| c1ccc2c(c1)ccc1ccccc12 | inactive | – |
| CN(C)C=O | inactive | – |
| CCOC(=O)CC(O)(CC(=O)OCC)C(=O)OCC | inactive | – |
| CCCCCCCC(=O)O | inactive | – |
